Assay outcomes (PubChem BioAssay)
MRP-1 activ: activates MRP-1; actives 0.61% (n = 140,000); viability increase, % at 10 µM; AID 799; H69AR cells + doxorubicin, viability rescue, CellTiter-Glo;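 active = viability gain under doxorubicin at or above a set limit, the compound median plus 3 SD, cut at about 4.7% in these data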;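 note: MRP-1 overexpressing cells given doxorubicin 25 µM after compound pretreatment; 18-22 h compound pretreatment then 72 h with doxorubicin before readout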
CYP2C19 inhib: human CYP2C19 inhibition; actives 21% (n = 96,000); P33261; inhibition, % at 5 µM; CYP2C19 Supersomes, luciferin-H EGE luminescence, 30 min; AID 778;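 active = CYP2C19 inhibition above a set limit at 5 µM in the primary screen, cut at about 50% in these data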
CYP2C9 inh: blocks human cytochrome P450 2C9; actives 20% (n = 96,000); inhibition, % at 5 µM; CYP2C9 Supersomes, luciferin-H conversion, luminescence; P11712;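 active = blocking of liver enzyme CYP2C9 beyond about 50% at 5 µM, limit read from the data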
Target sequence (P11712 whole entry, looked up): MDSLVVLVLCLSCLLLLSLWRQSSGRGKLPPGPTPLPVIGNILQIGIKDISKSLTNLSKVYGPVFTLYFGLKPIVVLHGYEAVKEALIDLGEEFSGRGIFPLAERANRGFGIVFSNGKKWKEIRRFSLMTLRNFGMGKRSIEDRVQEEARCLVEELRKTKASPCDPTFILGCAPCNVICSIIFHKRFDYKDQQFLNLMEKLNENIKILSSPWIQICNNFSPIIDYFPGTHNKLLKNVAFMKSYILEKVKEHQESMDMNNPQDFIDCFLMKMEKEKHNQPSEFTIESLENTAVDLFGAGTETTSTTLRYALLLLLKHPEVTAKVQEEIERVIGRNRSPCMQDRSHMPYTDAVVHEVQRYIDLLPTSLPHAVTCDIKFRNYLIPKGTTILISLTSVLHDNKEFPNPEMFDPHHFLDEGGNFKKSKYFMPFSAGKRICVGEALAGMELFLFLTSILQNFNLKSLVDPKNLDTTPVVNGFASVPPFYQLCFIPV
CYP2C9 activ: CYP2C9 (human) activation; recombinant CYP2C9, luciferin-H conversion, luminescence; active compounds read high; factor 1 = untreated enzyme, 0 = blocked; activation factor at 5 µM; actives 1.4% (n = 96,000);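 active = activation factor of 2 or more for CYP2C9 at a 5 µM dose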
MRP reversal: compounds reversing MRP-mediated drug resistance | H69AR cells + 2 uM doxorubicin, CellTiter-Glo, 72 h | differential viability (reversal), % at 10 µM | actives 0.04% (n = 85,000);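 active = viability drop by adding the cancer drug above about 55%, with treated viability meeting a 40% cutoff, limit read from the data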;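 note: larger differential means the compound sensitizes cells more to doxorubicin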
CYP2C19 activ: increases human CYP2C19 enzyme activity; P33261; recombinant CYP2C19, luciferin-H EGE luminescence; active compounds read high; 0 = fully inhibited enzyme, 1 = untreated enzyme; activation factor at 5 µM; 96,000 tested, under 10 active; AID 1025;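 active = activation factor of at least 2 at 5 µM in the primary screen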
Hits are given with their value; i = inactive; nt = no result given. Most compounds without a hit are left out; they make up all but 21% or so of the library.

SMILES	MRP-1 activ	CYP2C19 inhib	CYP2C9 inh	CYP2C9 activ	MRP reversal	CYP2C19 activ
CCOC(=O)Cc1csc(NC(=O)c2cc3c(s2)CCCC3)n1	i	i	63.6	i	i	i
COCCCNC(=O)C(C#N)c1nc2ccccc2nc1N1CCCC1 (stereo unspecified)	i	nt	nt	nt	i	nt
CC(c1ccccc1)n1cc(C(=O)NCc2ccncc2)nn1 (stereo unspecified)	i	i	80.7	i	i	i
Cc1ccnc(N2CCC(C(=O)NCc3ccc4c(c3)OCO4)CC2)n1	i	i	66	i	i	i
CCOC(=O)c1nn(-c2sc(C(=O)OC)c(C)c2C(=O)OC)cc1O	i	99.7	60.7	i	i	i
CCn1cc(/C=N/NS(=O)(=O)c2ccc(C)cc2)c(C)n1	i	88.3	83.0	i	nt	i
COc1ccc(CNC(=O)CSc2n[nH]c(C)c2[N+](=O)[O-])cc1	i	nt	nt	nt	nt	nt
COc1nc(-c2ccccc2)ccc1-c1noc(-c2cccnc2)n1	i	i	i	i	i	i
O=C(C1CCCN(S(=O)(=O)c2cccc3nonc23)C1)N1CCN(c2ccccc2)CC1 (stereo unspecified)	i	60	60	i	i	i
CCCCC1CC1C(=O)Nc1ncc2c(n1)CC(C)(C)CC2=O (stereo unspecified)	i	i	i	i	i	i
O=[N+]([O-])c1cc([N+](=O)[O-])c(N2CCCCCC2)cc1NCCO	i	i	70	i	nt	i
CCOC(=O)c1cccc(NC(=O)CSc2nnc(C)n2Cc2ccccc2)c1	i	87	91	i	i	i
CCN(CC1COc2ccccc2O1)C(=S)Nc1ccc(F)cc1 (stereo unspecified)	i	nt	nt	nt	nt	nt
COc1cccc(OC)c1OCCCCCc1c(C)n[nH]c1C	i	85.6	i	i	i	i
CCCCN(CC)S(=O)(=O)c1ccc(C(=O)Nc2nnc(-c3ccccc3Cl)o2)cc1	i	i	68.8	i	i	i
COc1ccc(N2CCN(C(c3cccs3)c3nnnn3C3CCCC3)CC2)cc1 (stereo unspecified)	i	i	64.2	i	i	i
CC(C)NC(=O)c1cnc(N2CCN(c3ccccn3)CC2)c2ccccc12	i	i	i	i	i	i
CCCS(=O)(=O)N1CCC(C(=O)NCC2CCCO2)CC1 (stereo unspecified)	i	i	i	i	i	i
COC(=O)C1C(=O)c2c([nH]c(C(=O)OC3CCCCC3)c2C)CC1C (stereo unspecified)	5.2	i	i	i	i	i
COc1ccccc1C(=O)Nc1ccc(N2CCCCC2)cc1	i	i	i	3.8	i	i
O=S1(=O)CC(O)C(Nc2ccccc2Cl)C1 (stereo unspecified)	i	i	i	i	nt	i
O=C(Nc1cccc(O)c1)c1ccc(Br)c(S(=O)(=O)N2CCCCC2)c1	i	i	i	i	i	i
Cc1cc(C)c(C#N)c(=N)o1	i	i	i	i	i	i
COc1ccc(C(c2nnnn2Cc2cccs2)N2CCN(c3ccc(F)cc3)CC2)cc1OC (stereo unspecified)	i	i	i	i	i	i
CCN(CC)S(=O)(=O)c1ccc(-c2nnc(SCC(=O)N3CCc4ccccc43)o2)cc1	nt	i	65.6	i	i	i
SMILES	MRP-1 activ	CYP2C19 inhib	CYP2C9 inh	CYP2C9 activ	MRP reversal	CYP2C19 activ
Cc1ccc(CSc2nnc3nc(C)cc(C)n23)cc1	i	i	i	i	i	i
COc1ccc(NC(=O)COC(=O)[C@@H]2CCCN2C(=O)c2cccs2)cc1	i	i	60	i	nt	i
O=[N+]([O-])c1ccc(N2CCCCC2)c(Cl)c1N1CCCCC1	i	i	50.5	i	nt	i
CC(=O)n1nc(-c2cccc(C)c2)nc1SCC(=O)Nc1ccccc1	i	55.2	60.6	i	nt	i
Cc1coc(C)c1C(=O)CC1(O)C(=O)N(Cc2ccccc2)c2ccccc21 (stereo unspecified)	i	98.5	i	i	i	i
CC1CC(C)CN(C(=O)C2CCCN(S(=O)(=O)c3cccc4nonc34)C2)C1 (stereo unspecified)	i	i	76	i	i	i
CCOC(=O)CCn1c(=O)c2c(nc(Br)n2Cc2ccccc2)n(C)c1=O	i	60.0	i	i	i	i
COc1ccc2c(c1OC)C(=O)N1N=C(c3ccc(O)cc3)CC21 (stereo unspecified)	i	i	i	2.4	nt	i
CSc1ccccc1-n1nnnc1SCc1ccccc1	i	87	66	i	i	i
CCSCCNC(=O)c1cc(-n2cnnc2)ccc1Cl	i	i	i	i	i	i
Cc1cc(C=O)c(C)n1-c1ccc(N2CCOCC2)cc1	i	nt	nt	nt	i	nt
CC(Oc1ncnc2ccccc12)C(=O)Nc1cccc(S(=O)(=O)N2CCOCC2)c1 (stereo unspecified)	i	nt	nt	nt	nt	nt
O=C(CN1CCC(O)CC1)N1c2ccccc2C=Cc2ccccc21	i	i	i	i	i	i
Cn1c(=O)c(=O)n(C)c2cc(S(=O)(=O)N3CCOCC3)ccc21	i	i	i	i	i	i
Cc1ccc(Cl)c(OC(=O)c2nn(C(C)C)c(=O)c3ccccc23)c1	i	nt	nt	nt	nt	nt
Cc1ccc(C2/C(=C(\O)c3c(C)nc4ccccn34)C(=O)C(=O)N2CCCN2CCOCC2)o1 (stereo unspecified)	nt	nt	nt	nt	i	nt
O=C(O)c1ccc(-n2nnnc2SCc2ccccc2)cc1	i	i	i	i	83	i
O=C(N/N=C/c1cccc(OC(=O)N2CCOCC2)c1)c1cccs1	i	nt	nt	nt	nt	nt
CCc1ccc(C(=O)CSc2n[nH]c(-c3ccncc3)n2)cc1	i	87	97	i	i	i
Cc1ccc(-n2nnnc2SCC(=O)Nc2ccccc2-c2ccccc2)cc1C	i	nt	nt	nt	nt	nt
COc1ccc(/C=N/Nc2snc(SC)c2C#N)cc1OC	i	62.1	60.9	i	i	i
COc1ccc(/C=C2\SC(=O)N(CCNC(=O)C3CC(=O)N(c4ccccc4)C3)C2=O)cc1 (stereo unspecified)	i	i	58.7	i	nt	i
O=C(CCC(=O)OCC(=O)c1ccccc1)Nc1cccc2cccnc12	i	i	i	i	nt	i
Cc1cccc2cc(CN(CC3CCCO3)C(c3nnnn3Cc3ccco3)C(C)C)c(=O)[nH]c12 (stereo unspecified)	i	i	i	i	nt	i
CCOC(=O)/C(=C\c1ccc(OC(F)F)cc1)C1=Nn2c(nnc2-c2ccc(Cl)cc2)SC1	i	nt	nt	nt	nt	nt
COC(=O)c1ccc(CSC2=NCCS2)cc1	i	nt	nt	nt	nt	nt
CC(C)CCNC(=O)CCCOc1cc(=O)n(C)c2ccccc12	i	i	i	i	i	i
CC(Oc1ccc(Cl)cc1Cl)c1nc(-c2ccc(NC(=O)c3ccco3)cc2)no1 (stereo unspecified)	i	i	53.6	i	i	i
C=CCNC(=O)c1ccc(CNS(=O)(=O)c2ccc(NC(C)=O)cc2)cc1	i	i	57	i	nt	i
Cc1ccc(C)c(OCC(=O)Nc2cc(C)on2)c1	i	i	i	i	i	i
